Assay results as given in PubChem BioAssay (Tox21).
Unmarked numbers belong to inactive results. Results filed as inconclusive are left out. Where a call stands in place of a potency, no number is given. Calls of active or inactive are those of the source. Unless noted, the call rests on the fitted dose curve; in most records, active means well fitted curve in the direction sought with a large enough effect in the repeat runs; inconclusive means weak or mixed curves; inactive means no such curve, though single readings can be large; an effect the other way counts as inactive or inconclusive.

Columns and labels:
[1] = Human pregnane X receptor (PXR) small molecule agonists, qHTS cell viability counter screen (AID 1346977); further: nearly all actives have a fitted effect of over 50% in size
How it was run: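 PXR-Luc HepG2 cells (2,000/well, 5% charcoal-stripped FBS) preincubated 5 hr, then exposed to compounds 24 hr at 37 C. Viability read in the same wells by CellTiter-Fluor fluorescence, reagent added at 23 hr, 1 hr incubation.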

[2] = Caspase-3/7 induction in HepG2 cells by small molecules, qHTS assay (AID 1346978); further: nearly all actives have a fitted effect of over 15% in size
How it was run: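 Wild-type HepG2 cells (2,000/well) were settled 5 h at 37 C, 5% CO2, then exposed to compounds in DMSO for 17 h. Caspase-3/7 activity was read by luminescence 30 min after adding Caspase-Glo 3/7 reagent at room temperature.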

[3] = Caspase-3/7 induction in CHO-K1 cells by small molecules, qHTS cell viability counter screen (AID 1346979); further: nearly all actives have a fitted effect of over 35% in size
How it was run: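 Wild-type CHO-K1 cells (1,500/well) treated with compound after 5 h plating; after 16 h at 37C, viability read as CellTiter-Fluor fluorescence following 1 h reagent incubation, in the same wells as the caspase read.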

[4] = Caspase-3/7 induction in HepG2 cells by small molecules, qHTS cell viability counter screen (AID 1346981); further: series mostly up to about 92 µM; nearly all actives have a fitted effect of over 30% in size
How it was run: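 Treatment of HepG2 cells with DMSO-delivered compounds ran 16 hr at 37 C following a 5-hr pre-incubation of 2,000 cells/well. CellTiter-Fluor fluorescence, read after 1 hr, served as the viability measure in a qHTS format.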

[5] = molecular target: Nuclear receptor subfamily 1 group I member 2 (Homo sapiens) (UniProt O75469); assay: Human pregnane X receptor (PXR) small molecule agonists, qHTS assay (AID 1346982); further: nearly all actives have a fitted effect of over 35% in size; further: potency means the concentration at half of the fitted maximal effect
How it was run: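 Stable HepG2 line reporting PXR-mediated CYP3A4 expression via luciferase. Treatment: 24 hr with compounds in DMSO at 37 C. Detection: ONE-Glo luminescence.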

[6] = molecular target: Nuclear receptor subfamily 1 group I member 2 (Rattus norvegicus) (UniProt Q9R1A7); assay: Rat pregnane X receptor (rPXR) activation by small molecules, qHTS assay (AID 1346983); settings: rPXR luciferase reporter cells, One-Glo luminescence, 24 h; stronger effect = higher value; further: nearly all actives have a fitted effect of over 20% in size
How it was run: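 Cell-based rPXR luciferase reporter assay, 2,000 cells per well, rested 5hr at 37 C before compound addition in DMSO, then 24 hr at 37 C. One-Glo reagent was added and luminescence read after 30 min at room temperature.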

[7] = molecular target: Nuclear receptor subfamily 1 group I member 2 (Homo sapiens) (UniProt O75469); assay: CYP3A4 induction through human pregnane X receptor (PXR) by small molecules, qHTS assay (AID 1346984); further: nearly all actives have a fitted effect of over 40% in size
How it was run: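 After 24 h at 37C with compound, DPX-2 cells (HepG2, co-transfected PXR response element and CYP3A4 promoter-luciferase) got 3uM final P450-Glo Luciferin-IPA for 3 h; One-Glo luminescence followed.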

[8] = molecular target: Nuclear receptor subfamily 1 group I member 2 (Homo sapiens) (UniProt O75469); assay: Human pregnane X receptor (PXR) activation by small molecules, qHTS assay (AID 1346985); further: nearly all actives have a fitted effect of over 40% in size
How it was run: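 DPX-2 cells (HepG2 co-transfected with a PXR response element and a CYP3A4-promoter luciferase construct) were seeded at 2,000 per well, rested 5 hr at 37C, then exposed to DMSO-dissolved compounds for 24 hr. Activation was read as luciferase luminescence.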

[9] = molecular target: Acetylcholinesterase (Homo sapiens) (UniProt P22303); assay: Acetylcholinesterase (AChE) small molecule antagonists: colormetric cell-based qHTS assay (AID 1347395; calls by dose curve; further: nearly all actives have a fitted effect of over 30% in size)
How it was run: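 SH-SY5Y cells attached overnight, exposed to compound 30 min at 37 C, then given DTNB/acetylthiocholine; after 90 min at 37 C, colorimetric thiocholine read gives cellular AChE activity.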

[10] = molecular target: Acetylcholinesterase (Homo sapiens) (UniProt P22303); assay: Acetylcholinesterase (AChE) small molecule antagonists: enzyme-based qHTS assay (AID 1347397; calls by dose curve; further: nearly all actives have a fitted effect of over 55% in size); settings: Potency: AChE enzyme activity inhibition; outcome: AChE enzyme activity inhibition
How it was run: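 Compound or DMSO vehicle was pin-transferred onto recombinant human AChE (50 mU/mL as dispensed) and left 30 min at room temperature. Acetylthiocholine with DTNB then started the reaction, read colorimetrically 10 min later.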

[11] = molecular target: Acetylcholinesterase (Homo sapiens) (UniProt P22303); assay: Acetylcholinesterase (AChE) small molecule antagonists: fluorescence cell-based qHTS assay (AID 1347398; calls by dose curve; further: nearly all actives have a fitted effect of over 50% in size); settings: Potency: AChE activity; outcome: AChE activity
How it was run: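 Using neuroblastoma SH-SY5Y cells as the enzyme source, test chemicals are preincubated 30 min at 37 C; AChE-driven acetylthiocholine cleavage is then quantified by thiocholine-dependent Thiolite Green fluorescence after 40 min at room temperature.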

[12] = molecular target: Acetylcholinesterase (Homo sapiens) (UniProt P22303); assay: Acetylcholinesterase (AChE) small molecule antagonists: enzyme-based qHTS assay with human liver microsomes (AID 1347399; calls by dose curve; further: nearly all actives have a fitted effect of over 60% in size); settings: Potency: qHTS inhibition; outcome: qHTS inhibition
How it was run: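 Recombinant human AChE (50 mU/mL in the enzyme mix) and human liver microsomes (0.25 mg/mL final) were preincubated with compound and NADPH (0.25 mg/mL final) for 30 min at 37 C. Acetylthiocholine/DTNB was then added; thiocholine was read colorimetrically after 10 min at room temperature.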

[13] = molecular target: Cytochrome P450 2D6 (Homo sapiens) (UniProt P10635); assay: Cytochrome P450 Family 2 Subfamily D Member 6 (CYP2D6) small molecule antagonists: luciferase reporter qHTS assay (AID 1671196); further: nearly all actives have a fitted effect of over 50% in size; further: potency means the concentration at half of the fitted maximal effect
How it was run: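 Chemicals tested for interference with CYP2D6 activity; proluciferin substrate, NADPH regeneration, 1 h at room temperature, luminescent detection.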

[14] = molecular target: Cytochrome P450 2C19 (Homo sapiens) (UniProt P33261); assay: Cytochrome P450 Family 2 Subfamily C Member 19 (CYP2C19) small molecule antagonists: luciferase reporter qHTS assay (AID 1671197); further: nearly all actives have a fitted effect of over 65% in size; further: potency means the concentration at half of the fitted maximal effect
How it was run: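 CYP2C19 P450-Glo, 1536-well qHTS. Cpd + enzyme/proluciferin substrate 10 min RT; + NADPH regen, 37C 1 h; stop with luciferin detection reagent, 20 min RT, luminescence (RLU). Pos ctrl ketoconazole.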

[15] = molecular target: Cytochrome P450 2C9 (Homo sapiens) (UniProt P11712); assay: Cytochrome P450 Family 2 Subfamily C Member 9 (CYP2C9) small molecule antagonists: luciferase reporter qHTS assay (AID 1671198); further: nearly all actives have a fitted effect of over 50% in size; further: potency means the concentration at half of the fitted maximal effect
How it was run: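 CYP2C9 activity was measured with a P450-Glo proluciferin substrate. Enzyme–substrate mix was held with compound for 10 min at room temperature, then NADPH regeneration solution was added for 1 h at 37C. Luciferin product was read as luminescence.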

[16] = molecular target: Cytochrome P450 1A2 (Homo sapiens) (UniProt P05177); assay: Cytochrome P450 Family 1 Subfamily A Member 2 (CYP1A2) small molecule antagonists: luciferase reporter qHTS assay (AID 1671199); further: nearly all actives have a fitted effect of over 50% in size; further: potency means the concentration at half of the fitted maximal effect
How it was run: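 Read-out is luminescence from luciferin detection reagent (20 min) proportional to CYP1A2 activity; compounds in DMSO preincubated 10 min with enzyme and proluciferin substrate, then NADPH regeneration solution, 1 h, room temperature.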

[17] = molecular target: Voltage-gated inwardly rectifying potassium channel KCNH2 (Homo sapiens) (UniProt Q12809); assay: Human Ether-a-go-go-Related Gene (hERG) channel small molecule antagonists: fluorescence cell-based qHTS assay (AID 1671200); further: nearly all actives have a fitted effect of over 50% in size; further: potency means the concentration at half of the fitted maximal effect
How it was run: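 hERG-U2OS cells plated overnight at 37 C, loaded with FluxOR II dye 1 h at RT in dark; after 10 min, thallium stimulus added. Fluorescence (480/540 nm) read kinetically for 2 min at 1 s intervals.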

[18] = Caspase-3/7 induction in CHO-K1 cells by small molecules, qHTS assay (AID 1346980); further: nearly all actives have a fitted effect of over 15% in size
How it was run: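 Wild-type cells were seeded at 1,500 per well and settled 5 hr at 37 C, 5% CO2, then exposed to DMSO-dissolved compounds for 17 hr. Caspase-Glo 3/7 reagent was added, and luminescence was read after 30min at room temperature.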

[19] = molecular target: Cytochrome P450 3A4 (Homo sapiens) (UniProt P08684); assay: Cytochrome P450 Family 3 Subfamily A Member 4 (CYP3A4) small molecule antagonists: luciferase reporter qHTS assay (AID 1671201)
How it was run: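 P450-Glo CYP3A4 luminescent assay: compounds preincubated 10 min at room temperature with enzyme and proluciferin substrate, NADPH regeneration added, 1 h room-temperature reaction, stopped with luciferin detection reagent; luminescence read after 20 min. Ketoconazole positive control.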

Chain of Cytochrome P450 2D6 (Homo sapiens) (P10635 whole entry, looked up): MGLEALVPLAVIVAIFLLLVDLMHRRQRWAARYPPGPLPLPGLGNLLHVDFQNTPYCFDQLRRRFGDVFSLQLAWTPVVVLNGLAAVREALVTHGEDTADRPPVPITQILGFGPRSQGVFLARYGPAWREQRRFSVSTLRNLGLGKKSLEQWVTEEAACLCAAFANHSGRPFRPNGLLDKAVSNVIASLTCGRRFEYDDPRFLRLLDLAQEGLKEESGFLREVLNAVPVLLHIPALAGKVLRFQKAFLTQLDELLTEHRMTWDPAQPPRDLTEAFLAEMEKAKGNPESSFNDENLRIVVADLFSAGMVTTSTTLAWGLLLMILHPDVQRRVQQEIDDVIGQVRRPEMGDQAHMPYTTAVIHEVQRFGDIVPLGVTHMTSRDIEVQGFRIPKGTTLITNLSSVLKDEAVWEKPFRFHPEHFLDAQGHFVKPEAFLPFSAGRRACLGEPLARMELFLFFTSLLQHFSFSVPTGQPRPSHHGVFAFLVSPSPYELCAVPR
Chain of Cytochrome P450 3A4 (Homo sapiens) (P08684 whole entry, looked up): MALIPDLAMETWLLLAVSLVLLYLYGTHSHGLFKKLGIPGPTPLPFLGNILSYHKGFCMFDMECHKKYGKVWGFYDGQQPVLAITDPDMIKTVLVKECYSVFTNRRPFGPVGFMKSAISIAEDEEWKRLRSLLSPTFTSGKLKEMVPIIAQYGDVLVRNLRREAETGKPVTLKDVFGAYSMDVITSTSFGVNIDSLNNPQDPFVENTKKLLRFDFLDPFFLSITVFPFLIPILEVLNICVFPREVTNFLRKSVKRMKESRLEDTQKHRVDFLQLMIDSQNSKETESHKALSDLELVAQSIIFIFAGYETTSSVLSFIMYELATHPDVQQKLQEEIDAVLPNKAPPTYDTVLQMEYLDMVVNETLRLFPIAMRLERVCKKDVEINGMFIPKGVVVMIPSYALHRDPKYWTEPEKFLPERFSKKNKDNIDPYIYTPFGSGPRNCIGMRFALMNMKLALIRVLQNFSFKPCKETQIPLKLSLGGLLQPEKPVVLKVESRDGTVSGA
Chain of Cytochrome P450 1A2 (Homo sapiens) (P05177 whole entry, looked up): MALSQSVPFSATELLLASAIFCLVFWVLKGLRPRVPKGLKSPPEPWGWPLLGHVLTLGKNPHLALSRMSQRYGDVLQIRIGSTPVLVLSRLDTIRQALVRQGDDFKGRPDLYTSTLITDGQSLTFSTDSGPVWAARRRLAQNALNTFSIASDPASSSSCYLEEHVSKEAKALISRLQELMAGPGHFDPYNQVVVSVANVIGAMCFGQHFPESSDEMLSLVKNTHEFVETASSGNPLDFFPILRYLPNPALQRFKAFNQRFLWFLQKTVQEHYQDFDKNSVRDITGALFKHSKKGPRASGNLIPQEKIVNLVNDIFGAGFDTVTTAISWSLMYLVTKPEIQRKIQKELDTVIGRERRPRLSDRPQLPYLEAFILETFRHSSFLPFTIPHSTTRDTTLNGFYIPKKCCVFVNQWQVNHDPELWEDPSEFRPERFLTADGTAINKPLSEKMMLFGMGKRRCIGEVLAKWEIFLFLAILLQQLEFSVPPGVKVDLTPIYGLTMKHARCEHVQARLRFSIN
Chain of Nuclear receptor subfamily 1 group I member 2 (Rattus norvegicus) (Q9R1A7 whole entry, looked up): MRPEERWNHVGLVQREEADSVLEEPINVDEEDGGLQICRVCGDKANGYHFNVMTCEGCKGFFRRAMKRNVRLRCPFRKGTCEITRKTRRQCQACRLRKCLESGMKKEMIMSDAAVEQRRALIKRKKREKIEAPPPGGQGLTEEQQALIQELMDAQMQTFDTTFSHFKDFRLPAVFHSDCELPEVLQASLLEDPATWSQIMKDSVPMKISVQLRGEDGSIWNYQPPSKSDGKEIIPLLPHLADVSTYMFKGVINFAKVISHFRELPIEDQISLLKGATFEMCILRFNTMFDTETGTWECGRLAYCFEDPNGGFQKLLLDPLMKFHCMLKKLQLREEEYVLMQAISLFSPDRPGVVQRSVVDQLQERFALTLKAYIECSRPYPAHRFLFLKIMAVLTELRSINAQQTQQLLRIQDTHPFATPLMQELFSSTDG
Chain of Voltage-gated inwardly rectifying potassium channel KCNH2 (Homo sapiens) (Q12809 whole entry, looked up): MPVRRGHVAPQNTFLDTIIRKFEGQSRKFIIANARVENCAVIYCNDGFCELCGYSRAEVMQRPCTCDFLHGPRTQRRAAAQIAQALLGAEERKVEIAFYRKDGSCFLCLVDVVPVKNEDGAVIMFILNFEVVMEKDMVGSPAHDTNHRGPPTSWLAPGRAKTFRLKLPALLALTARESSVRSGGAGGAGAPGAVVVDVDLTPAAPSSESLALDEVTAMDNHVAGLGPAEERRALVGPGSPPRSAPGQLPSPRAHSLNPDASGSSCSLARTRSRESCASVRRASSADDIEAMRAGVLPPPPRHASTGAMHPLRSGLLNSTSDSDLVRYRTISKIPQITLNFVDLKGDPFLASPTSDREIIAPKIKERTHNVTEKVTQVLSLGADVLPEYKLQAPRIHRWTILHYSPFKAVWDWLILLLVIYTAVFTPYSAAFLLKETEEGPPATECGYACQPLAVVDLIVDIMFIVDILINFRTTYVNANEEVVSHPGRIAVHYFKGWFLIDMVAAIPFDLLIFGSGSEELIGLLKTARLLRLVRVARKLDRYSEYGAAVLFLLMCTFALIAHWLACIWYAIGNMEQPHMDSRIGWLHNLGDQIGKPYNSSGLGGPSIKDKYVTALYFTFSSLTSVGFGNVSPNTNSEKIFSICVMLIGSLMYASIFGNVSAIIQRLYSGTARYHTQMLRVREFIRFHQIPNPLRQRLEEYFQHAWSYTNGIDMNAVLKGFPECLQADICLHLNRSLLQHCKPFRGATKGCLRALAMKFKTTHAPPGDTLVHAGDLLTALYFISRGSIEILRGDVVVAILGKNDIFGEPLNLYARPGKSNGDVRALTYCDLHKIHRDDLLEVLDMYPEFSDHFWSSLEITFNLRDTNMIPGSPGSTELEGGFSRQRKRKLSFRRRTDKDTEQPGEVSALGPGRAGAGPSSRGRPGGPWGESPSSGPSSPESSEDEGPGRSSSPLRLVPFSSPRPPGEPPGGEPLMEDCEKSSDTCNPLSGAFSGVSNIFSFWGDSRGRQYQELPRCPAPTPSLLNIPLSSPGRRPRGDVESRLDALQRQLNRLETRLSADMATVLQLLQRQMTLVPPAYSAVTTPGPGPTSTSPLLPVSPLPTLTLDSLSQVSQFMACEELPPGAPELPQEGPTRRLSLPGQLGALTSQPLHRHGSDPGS
Chain of Acetylcholinesterase (Homo sapiens) (P22303 whole entry, looked up): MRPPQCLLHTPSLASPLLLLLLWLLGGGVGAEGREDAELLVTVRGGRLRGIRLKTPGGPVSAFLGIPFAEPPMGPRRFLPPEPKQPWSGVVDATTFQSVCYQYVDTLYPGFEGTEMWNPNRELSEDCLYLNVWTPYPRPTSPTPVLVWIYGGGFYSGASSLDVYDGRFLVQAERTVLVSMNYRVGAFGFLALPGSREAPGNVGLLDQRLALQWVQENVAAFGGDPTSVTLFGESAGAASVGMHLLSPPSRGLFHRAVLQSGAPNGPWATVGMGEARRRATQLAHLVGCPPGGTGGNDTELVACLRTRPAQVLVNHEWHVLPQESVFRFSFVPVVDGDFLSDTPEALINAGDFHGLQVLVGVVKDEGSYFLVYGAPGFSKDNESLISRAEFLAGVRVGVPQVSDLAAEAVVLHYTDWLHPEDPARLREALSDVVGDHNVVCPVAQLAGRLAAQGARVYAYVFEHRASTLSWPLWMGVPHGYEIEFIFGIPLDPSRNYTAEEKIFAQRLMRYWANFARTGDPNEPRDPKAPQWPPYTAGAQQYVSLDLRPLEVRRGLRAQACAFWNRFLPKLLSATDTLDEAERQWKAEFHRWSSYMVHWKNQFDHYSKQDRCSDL
Chain of Cytochrome P450 2C9 (Homo sapiens) (P11712 whole entry, looked up): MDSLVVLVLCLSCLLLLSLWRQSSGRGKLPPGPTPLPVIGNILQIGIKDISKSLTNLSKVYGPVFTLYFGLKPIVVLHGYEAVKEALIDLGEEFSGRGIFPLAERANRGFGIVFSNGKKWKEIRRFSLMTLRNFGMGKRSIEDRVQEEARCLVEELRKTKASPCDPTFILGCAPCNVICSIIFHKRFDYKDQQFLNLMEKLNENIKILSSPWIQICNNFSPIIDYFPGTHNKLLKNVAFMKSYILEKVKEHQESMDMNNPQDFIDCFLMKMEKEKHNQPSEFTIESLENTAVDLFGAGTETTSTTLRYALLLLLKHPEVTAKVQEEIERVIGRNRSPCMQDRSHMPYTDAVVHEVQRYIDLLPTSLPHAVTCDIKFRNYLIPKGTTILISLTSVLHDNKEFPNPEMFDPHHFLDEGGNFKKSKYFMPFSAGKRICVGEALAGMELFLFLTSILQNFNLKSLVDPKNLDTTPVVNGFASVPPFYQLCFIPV
Chain of Cytochrome P450 2C19 (Homo sapiens) (P33261 whole entry, looked up): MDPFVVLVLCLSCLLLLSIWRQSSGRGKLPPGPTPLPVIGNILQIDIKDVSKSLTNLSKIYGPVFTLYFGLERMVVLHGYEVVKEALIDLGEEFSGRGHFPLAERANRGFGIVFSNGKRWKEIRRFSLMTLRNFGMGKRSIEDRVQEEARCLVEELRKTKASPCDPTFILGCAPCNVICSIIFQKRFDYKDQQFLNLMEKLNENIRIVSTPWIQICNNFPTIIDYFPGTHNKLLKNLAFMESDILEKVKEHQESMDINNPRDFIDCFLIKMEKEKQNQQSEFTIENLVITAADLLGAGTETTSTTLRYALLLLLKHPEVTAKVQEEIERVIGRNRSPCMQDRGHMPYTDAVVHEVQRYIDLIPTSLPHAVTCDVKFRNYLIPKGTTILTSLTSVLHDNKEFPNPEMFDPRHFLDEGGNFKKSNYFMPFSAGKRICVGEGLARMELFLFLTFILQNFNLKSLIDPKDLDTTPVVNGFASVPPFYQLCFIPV

| Structure (SMILES) | Potency [1] | outcome [2] | Potency [3] | Potency [4] | Potency [5] | max activation [6] [%] | Potency [7] | Potency [8] | Potency [9] | Potency [10] | Potency [11] | Potency [12] | Potency [13] | Potency [14] | Potency [15] | Potency [16] | Potency [17] | outcome [18] | Potency [19] |
| --- | --- | --- | --- | --- | --- | --- | --- | --- | --- | --- | --- | --- | --- | --- | --- | --- | --- | --- | --- |
| C=C1CC[C@@]2(O)[C@H]3Cc4ccc(O)c5c4[C@@]2(CCN3CC2CC2)[C@H]1O5 | inactive | inactive | inactive | inactive | inactive | 0.729 | inactive | inactive | inactive | inactive | inactive | inactive | 2.19 µM (active) | inactive | inactive | inactive | inactive |  |  |
| C/C=C/CC#N | inactive | inactive | inactive | inactive |  |  |  |  | inactive | inactive | inactive | inactive | inactive | inactive | inactive | 36.4 µM (active) | inactive | inactive | inactive |
| COc1ccccc1OC | inactive | inactive | inactive | inactive | inactive |  |  |  | inactive |  | inactive | inactive |  | 79.6 µM (active) | inactive | inactive | inactive |  | inactive |
| COc1ccc(C=O)cc1O | inactive | inactive |  | inactive | inactive |  |  |  | inactive | inactive | inactive | inactive | inactive |  | inactive |  | inactive | inactive | inactive |
| CC(C)(O)C(Cl)(Cl)Cl | inactive | inactive |  | inactive | inactive | -2.13 | inactive | inactive | inactive | inactive |  | inactive | inactive | inactive | inactive | inactive | inactive | inactive | inactive |
| C=CC(=O)OCCN(C)C | inactive | inactive |  | inactive | inactive |  |  |  | inactive | inactive | inactive | inactive | inactive |  | inactive | inactive | inactive | inactive | inactive |
| CCN(CC)C1CCCCC1 | inactive | inactive |  | inactive | inactive |  |  |  | inactive | inactive | inactive | inactive | inactive | inactive | inactive |  | inactive | inactive |  |
| O=S1(=O)OCCO1 | inactive | inactive |  | inactive | inactive |  |  |  | inactive | inactive | inactive | inactive |  |  |  |  | inactive | inactive | inactive |
| CC(C)(C)NC[C@H](O)c1ccc(O)cc1Cl | inactive | inactive |  | inactive | inactive |  |  |  | inactive | inactive | inactive | inactive | 30.9 µM (active) | inactive |  | inactive | inactive | inactive |  |
| C=C(Cl)CSC(=S)N(CC)CC | inactive | inactive |  | inactive | inactive |  |  |  | inactive | inactive |  | inactive | inactive | 34.7 µM (active) | 38.9 µM (active) | 9.77 µM (active) | 53.5 µM (active) | inactive |  |
| CCOC(=O)c1ncn2c1CN(C)C(=O)c1c(I)cccc1-2 | inactive | inactive | inactive | inactive | inactive |  |  |  | inactive | inactive | inactive | inactive |  |  |  | inactive | inactive |  | inactive |
| O=C(NC(O)C(Cl)(Cl)Cl)NC(O)C(Cl)(Cl)Cl (configuration not stated) | inactive | inactive |  | inactive | inactive | -0.374 | inactive | inactive | inactive |  | inactive | inactive |  | inactive | inactive | inactive | inactive | inactive | inactive |
| COC1=CC(=O)O[C@@H](/C=C/c2ccccc2)C1 | inactive | inactive |  | inactive | 24.7 µM (active) |  |  |  | inactive | inactive | inactive | inactive |  | 5.72 µM (active) | 32.2 µM (active) | 28.7 µM (active) | inactive | inactive | inactive |
| Cl/C=C/CCl | inactive | inactive |  | inactive | inactive |  |  |  | inactive | inactive | inactive | inactive |  | inactive | inactive |  | inactive | inactive | inactive |
| CCSC(=O)Cl | inactive | inactive | inactive | inactive | inactive |  |  |  | inactive | inactive | inactive | inactive |  | inactive |  | inactive | inactive |  | inactive |
| Cc1ccc(S(=O)(=O)N[C@@H](CCCCN)C(=O)CCl)cc1 | inactive | inactive |  | inactive | inactive | -2.32 | inactive | inactive | inactive |  |  | inactive | 17.4 µM (active) | 38.9 µM (active) |  | inactive | inactive | inactive |  |
| c1cncc([C@@H]2CCCCN2)c1 | inactive | inactive |  | inactive | 21.7 µM (active) |  |  |  | inactive | inactive | inactive | inactive |  | 39.9 µM (active) |  |  | inactive | inactive |  |
